Assay results from PubChem BioAssay.
Active and inactive are the calls of the source.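 Rule for the calls: active = luciferase signal above three times the same-plate solvent-only control wells; inactive = the rest.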

Test system: not listed separately
Experiment: sensitizers of A549 cells to miR-34 induction, primary screen, imaging, A549 dox-inducible miR-34, nuclei and caspase counts (AID 1347080)
Settings: A549 miR-34 inducible, Hoechst nuclei count, 48 h; measured here: relative caspase fold change +Dox/-Dox
For `O=C1CC2OCC=C3CN4CC[C@]56c7ccccc7N1C5[C@H]2[C@H]3CC46` (some centres undefined), the fold change was 1.82.
`CNC(C)[C@@H]1CC[C@@H](N)[C@@H](OC2[C@@H](N)C[C@@H](N)[C@H](OC3OC[C@](C)(O)[C@H](NC)[C@H]3O)[C@H]2O)O1` (some centres undefined) gave a fold change of 0.842.
`O=C1OCCN1/N=C/c1ccc([N+](=O)[O-])o1` gave a fold change of 1.85.

Same assay, conditions: A549 miR-34 inducible, Hoechst nuclei count, 48 h; measured here: total cells with miR-34 induction; stronger effect = lower value
For `O=C1CC2OCC=C3CN4CC[C@]56c7ccccc7N1C5[C@H]2[C@H]3CC46` (some centres undefined), the cell count was 11700.
Work on `CNC(C)[C@@H]1CC[C@@H](N)[C@@H](OC2[C@@H](N)C[C@@H](N)[C@H](OC3OC[C@](C)(O)[C@H](NC)[C@H]3O)[C@H]2O)O1` (some centres undefined) yielded a cell count of 10800.
Compound `O=C1OCCN1/N=C/c1ccc([N+](=O)[O-])o1` has a cell count of 9350.

Same assay, conditions: A549 miR-34 inducible, Hoechst nuclei count, 48 h; measured here: total cells without miR-34 induction
Compound `O=C1CC2OCC=C3CN4CC[C@]56c7ccccc7N1C5[C@H]2[C@H]3CC46` (some centres undefined) has a cell count of 12700.
`CNC(C)[C@@H]1CC[C@@H](N)[C@@H](OC2[C@@H](N)C[C@@H](N)[C@H](OC3OC[C@](C)(O)[C@H](NC)[C@H]3O)[C@H]2O)O1` (some centres undefined) gave a cell count of 13000.
Work on `O=C1OCCN1/N=C/c1ccc([N+](=O)[O-])o1` yielded a cell count of 10900.

Biological target: Mitogen-activated protein kinase 7 (Homo sapiens) (UniProt Q13164)
Sequence (Q13164 whole entry, looked up, the tested form may be a part): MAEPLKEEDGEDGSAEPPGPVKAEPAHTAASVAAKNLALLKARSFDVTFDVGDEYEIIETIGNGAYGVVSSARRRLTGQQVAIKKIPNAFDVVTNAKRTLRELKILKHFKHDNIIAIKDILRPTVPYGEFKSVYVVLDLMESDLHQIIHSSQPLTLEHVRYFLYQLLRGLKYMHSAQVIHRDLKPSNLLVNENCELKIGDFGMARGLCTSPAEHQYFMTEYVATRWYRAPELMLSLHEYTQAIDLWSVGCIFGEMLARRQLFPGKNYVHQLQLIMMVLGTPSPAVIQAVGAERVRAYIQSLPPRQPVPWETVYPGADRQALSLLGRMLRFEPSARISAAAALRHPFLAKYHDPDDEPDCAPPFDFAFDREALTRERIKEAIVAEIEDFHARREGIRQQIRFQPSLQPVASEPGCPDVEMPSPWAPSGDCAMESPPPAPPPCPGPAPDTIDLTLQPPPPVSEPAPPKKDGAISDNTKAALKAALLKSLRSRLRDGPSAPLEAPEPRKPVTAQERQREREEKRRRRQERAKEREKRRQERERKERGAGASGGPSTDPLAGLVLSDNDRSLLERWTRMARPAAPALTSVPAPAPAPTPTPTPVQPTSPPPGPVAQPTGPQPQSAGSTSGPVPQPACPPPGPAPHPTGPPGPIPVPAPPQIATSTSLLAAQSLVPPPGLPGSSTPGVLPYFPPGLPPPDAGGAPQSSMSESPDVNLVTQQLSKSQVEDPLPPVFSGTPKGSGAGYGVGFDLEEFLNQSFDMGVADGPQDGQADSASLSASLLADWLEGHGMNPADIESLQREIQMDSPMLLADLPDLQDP
Experiment: ERK5 transactivation activators in reporter cells, primary screen, cell-based, HTS (AID 1508626);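 note: luciferase driven by Gal4-ERK5 fusion binding five Gal4 sites before minimal TATA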
Settings: HeLa Gal4-ERK5 transactivation, 18 h, at 5 µM, stronger effect = higher value
In the case of `CC12CCCCC1(Br)[N+](=O)N2[O-]` (centres undefined), the luciferase signal is reported as 64 AU (inactive).
With `COc1ccc2c(c1OC)C(=O)O[C@H]2[C@H]1c2cc3c(cc2CCN1C)OCO3` the luciferase signal was 76 AU (inactive).
For `C=C[C@@H]1C2=CCOC(=O)C2=CO[C@H]1O[C@@H]1O[C@H](CO)[C@@H](O)[C@H](O)[C@H]1O`, the luciferase signal was 64 AU (inactive).
For `O=C(NC(=O)c1ccccc1Cl)Nc1ccc(OC(F)(F)F)cc1`, the luciferase signal was 68 AU (inactive).
With `O=c1ccc2c(O)c3ccoc3cc2o1` the luciferase signal was 32 AU (inactive).
With `C=C1C2CC[C@H]3[C@]4(C)C[C@H](OC5OC(CO)C(OS(=O)(=O)O)C(OS(=O)(=O)O)C5OC(=O)CC(C)C)C[C@@H](C(=O)O)[C@H]4CC[C@]3(C2)[C@H]1O` (some centres undefined) the luciferase signal was 160 AU (inactive).
With `CNC(Cc1c[nH]c2ccccc12)C(=O)O` (centres undefined) the luciferase signal was 36 AU (inactive).
For `CC1(C)N([O-])[N+](=O)C1(C)Br` (centres undefined), the luciferase signal was 44 AU (inactive).
For `CC1(C)C2C[C@@H](O)[C@]3(C)C(CC[C@@]4(C)[C@H](c5ccoc5)OC(=O)[C@H]5O[C@]543)[C@@]2(C)[C@@H](O)C[C@H]1O` (some centres undefined), the luciferase signal was 32 AU (inactive).
In the case of `c1cc2c(cc1[C@H]1OC[C@H]3[C@@H]1CO[C@H]3c1ccc3c(c1)OCO3)OCO2`, the luciferase signal is reported as 52 AU (inactive).
